# Data as given in PubChem BioAssay.
# Unmarked numbers belong to inactive results. The list shows a part of the results. Active and inactive are the calls of the source. Cut-off read from the data, not from the text of the source, unless noted: active = inhibition above about 25%; inactive = the rest.
# Experiments:
# [1] = target: Nuclear receptor coactivator 3 (Homo sapiens) (UniProt Q9Y6Q9); test: SRC3 coactivator transcriptional activity inhibitors, confirmation, cell-based, luminescence, quadruplicate (AID 588792;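 active = mean inhibition over 43.08%, the solvent-only control mean plus 3 SD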;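 note: 0% = DMSO treated cells and 100% = gossypol at 36 µM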); details: HEK293 GAL4-SRC3 luciferase reporter, at 3.6 µM, active compounds read high
# Nuclear receptor coactivator 3 (Homo sapiens), sequence (Q9Y6Q9 whole entry, looked up, the tested form may be a part): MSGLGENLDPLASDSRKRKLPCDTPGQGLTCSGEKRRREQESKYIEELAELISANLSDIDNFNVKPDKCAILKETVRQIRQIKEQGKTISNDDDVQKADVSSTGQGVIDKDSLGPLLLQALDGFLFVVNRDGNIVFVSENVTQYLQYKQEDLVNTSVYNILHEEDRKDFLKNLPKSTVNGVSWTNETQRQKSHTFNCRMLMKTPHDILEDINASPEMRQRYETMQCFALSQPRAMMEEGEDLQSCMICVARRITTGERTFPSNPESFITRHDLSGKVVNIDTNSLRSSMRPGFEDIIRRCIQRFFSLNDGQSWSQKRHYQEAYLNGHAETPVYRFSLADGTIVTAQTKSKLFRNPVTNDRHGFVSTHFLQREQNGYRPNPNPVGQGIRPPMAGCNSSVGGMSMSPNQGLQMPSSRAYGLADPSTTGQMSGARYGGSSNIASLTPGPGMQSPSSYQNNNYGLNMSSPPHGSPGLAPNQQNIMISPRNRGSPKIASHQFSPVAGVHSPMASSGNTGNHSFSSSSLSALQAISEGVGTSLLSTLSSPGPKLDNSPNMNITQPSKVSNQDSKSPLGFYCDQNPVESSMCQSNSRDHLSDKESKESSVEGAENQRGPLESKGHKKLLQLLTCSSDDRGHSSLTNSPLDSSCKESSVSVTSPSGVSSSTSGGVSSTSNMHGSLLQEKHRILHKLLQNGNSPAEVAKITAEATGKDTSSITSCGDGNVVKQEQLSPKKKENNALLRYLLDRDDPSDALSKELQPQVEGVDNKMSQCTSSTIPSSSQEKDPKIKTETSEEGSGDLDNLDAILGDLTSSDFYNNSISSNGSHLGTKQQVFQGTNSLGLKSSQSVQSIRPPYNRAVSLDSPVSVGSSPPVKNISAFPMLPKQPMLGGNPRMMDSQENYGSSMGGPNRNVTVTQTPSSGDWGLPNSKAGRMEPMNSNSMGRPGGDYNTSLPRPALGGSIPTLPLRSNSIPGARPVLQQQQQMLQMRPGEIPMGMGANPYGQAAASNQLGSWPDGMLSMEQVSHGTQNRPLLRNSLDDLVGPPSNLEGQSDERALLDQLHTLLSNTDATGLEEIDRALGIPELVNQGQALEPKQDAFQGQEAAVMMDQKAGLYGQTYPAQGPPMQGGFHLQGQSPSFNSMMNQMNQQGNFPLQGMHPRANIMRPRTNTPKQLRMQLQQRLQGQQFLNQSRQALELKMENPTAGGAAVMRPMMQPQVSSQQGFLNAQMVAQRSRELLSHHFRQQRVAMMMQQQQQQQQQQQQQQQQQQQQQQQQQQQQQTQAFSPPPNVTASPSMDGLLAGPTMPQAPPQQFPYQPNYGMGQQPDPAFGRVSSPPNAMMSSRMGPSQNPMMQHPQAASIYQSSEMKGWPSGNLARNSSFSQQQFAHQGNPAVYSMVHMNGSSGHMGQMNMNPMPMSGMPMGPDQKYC
# [2] = test system: transactivating tegument protein VP16 (Human herpesvirus 1), Gal4-VP16 luciferase reporter; test: VP16 transactivation inhibitors, counter-screen for SRC3 inhibitor project, cell-based, luminescence, high throughput (AID 588794; in the data active = inhibition above about 30%); details: mammalian cells, VP16-driven luciferase reporter luminescence; at 3.6 µM; active compounds read high
# [3] = test system: transactivating tegument protein VP16 (Human herpesvirus 1); test: VP16 transactivation reporter inhibitors, counter-screen for SRC2 inhibitor project, cell-based, luminescence, single concentration (AID 652007; in the data active = inhibition above about 36%); details: cell-based VP16 transactivation luciferase reporter, at 8.9 µM, active compounds read high
# [4] = target: Nuclear receptor coactivator 2 (Homo sapiens) (UniProt Q15596); test: SRC2 coactivator transcriptional activity inhibitors, confirmation, cell-based, luminescence, HEK293, triplicate (AID 652008;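 active = mean inhibition above 46.5%, the solvent-only control mean plus 3 SD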;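 note: 0% = DMSO-treated cells and 100% = Gossypol at 36 µM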); details: HEK293 GAL4-SRC2 luciferase reporter, at 8.9 µM, active compounds read high
# Nuclear receptor coactivator 2 (Homo sapiens), sequence (Q15596 whole entry, looked up, the tested form may be a part): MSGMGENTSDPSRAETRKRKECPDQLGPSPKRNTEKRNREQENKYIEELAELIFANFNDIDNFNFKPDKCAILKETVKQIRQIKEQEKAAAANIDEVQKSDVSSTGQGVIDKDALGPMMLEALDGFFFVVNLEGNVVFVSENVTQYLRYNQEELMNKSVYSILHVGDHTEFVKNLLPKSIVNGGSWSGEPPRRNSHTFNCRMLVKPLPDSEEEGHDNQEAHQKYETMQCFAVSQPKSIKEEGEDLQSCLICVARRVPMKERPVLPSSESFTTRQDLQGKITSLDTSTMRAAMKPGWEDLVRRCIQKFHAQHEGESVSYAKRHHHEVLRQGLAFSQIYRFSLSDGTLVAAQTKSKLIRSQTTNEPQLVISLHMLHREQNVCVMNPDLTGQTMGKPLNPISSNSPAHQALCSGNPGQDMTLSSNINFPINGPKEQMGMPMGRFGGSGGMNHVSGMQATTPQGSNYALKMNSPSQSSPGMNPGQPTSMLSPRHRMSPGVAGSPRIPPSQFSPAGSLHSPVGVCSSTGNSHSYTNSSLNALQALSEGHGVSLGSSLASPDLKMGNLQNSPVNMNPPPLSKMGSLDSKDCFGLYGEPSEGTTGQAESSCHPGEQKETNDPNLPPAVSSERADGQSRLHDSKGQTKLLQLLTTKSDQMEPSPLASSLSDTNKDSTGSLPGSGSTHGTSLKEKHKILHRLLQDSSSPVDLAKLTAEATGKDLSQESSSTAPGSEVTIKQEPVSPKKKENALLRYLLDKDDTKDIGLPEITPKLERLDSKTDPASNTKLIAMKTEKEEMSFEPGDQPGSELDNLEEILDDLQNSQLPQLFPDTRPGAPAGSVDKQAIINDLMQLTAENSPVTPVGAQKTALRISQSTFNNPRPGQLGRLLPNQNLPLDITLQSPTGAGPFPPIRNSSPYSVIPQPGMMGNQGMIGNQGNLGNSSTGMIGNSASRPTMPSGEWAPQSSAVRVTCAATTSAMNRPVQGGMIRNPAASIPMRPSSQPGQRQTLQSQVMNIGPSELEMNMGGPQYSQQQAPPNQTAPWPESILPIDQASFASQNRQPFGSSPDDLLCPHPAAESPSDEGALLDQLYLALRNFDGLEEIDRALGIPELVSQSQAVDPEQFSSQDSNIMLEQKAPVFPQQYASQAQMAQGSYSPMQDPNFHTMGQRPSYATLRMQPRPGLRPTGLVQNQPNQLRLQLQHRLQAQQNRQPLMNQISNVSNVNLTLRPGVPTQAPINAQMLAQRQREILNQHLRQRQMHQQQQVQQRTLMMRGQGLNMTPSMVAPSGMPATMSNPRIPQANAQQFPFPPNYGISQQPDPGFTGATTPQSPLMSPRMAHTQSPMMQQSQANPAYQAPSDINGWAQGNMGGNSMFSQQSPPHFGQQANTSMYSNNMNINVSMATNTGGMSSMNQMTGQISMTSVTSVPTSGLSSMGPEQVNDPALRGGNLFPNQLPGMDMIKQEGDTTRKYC
# [5] = target: Galanin receptor type 2 (Homo sapiens) (UniProt O43603); test: GALR2 antagonists, retest of hits, confirmation, cell-based (AID 866; in the data active = inhibition above about 27%;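 note: cells stimulated with galanin at about its EC80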); details: GALR2-expressing cells, antagonist mode, at 4 µM, active compounds read high
# Galanin receptor type 2 (Homo sapiens), sequence (O43603 whole entry, looked up): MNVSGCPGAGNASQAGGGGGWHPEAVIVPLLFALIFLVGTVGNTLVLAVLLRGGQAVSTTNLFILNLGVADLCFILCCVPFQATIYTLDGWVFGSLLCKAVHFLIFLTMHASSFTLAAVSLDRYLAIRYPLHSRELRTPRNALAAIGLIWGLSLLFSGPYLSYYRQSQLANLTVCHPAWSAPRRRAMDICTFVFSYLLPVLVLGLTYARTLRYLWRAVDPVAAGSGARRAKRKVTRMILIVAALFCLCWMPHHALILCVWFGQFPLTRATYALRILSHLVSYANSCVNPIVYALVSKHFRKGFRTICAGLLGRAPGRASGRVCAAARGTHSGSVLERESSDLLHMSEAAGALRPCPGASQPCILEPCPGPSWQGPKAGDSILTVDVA
# [6] = inhibitors of NFAT-driven beta-lactamase reporter, confirmation, counter-screen for GALR2 antagonist project, CHO NFAT-bla cells, FRET readout (AID 867;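 active = inhibition above the mean inhibition across tested compounds plus 3 SD, cut at about 27% in these data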;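 note: 0% = 500 nM thapsigargin stimulated wells and 100% = unstimulated BSA only wells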); details: thapsigargin-stimulated, at 4.2 µM, active compounds read high
# [7] = Gal4-VP16 luciferase reporter inhibitors, counter-screen for COUP-TFII antagonist project, cell-based, luminescence, HEK293 (AID 687007; in the data active = inhibition above about 13%); details: at 8.5 µM, active compounds read high
# [8] = target: COUP transcription factor 2 (Homo sapiens) (UniProt P24468); test: NR2F2 transcriptional activity inhibitors, confirmation, cell-based, luciferase reporter, HEK293, triplicate (AID 687008;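 active = mean inhibition over three repeats above a set limit taken from the earlier primary screen, cut at about 38% in these data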;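 note: 100% = cells given the luciferase reporter alone without the COUP-TF2 vector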); details: HEK293 NGFI-A luciferase reporter, luminescence; at 8.5 µM; active compounds read high
# COUP transcription factor 2 (Homo sapiens), sequence (P24468 whole entry, looked up, the tested form may be a part): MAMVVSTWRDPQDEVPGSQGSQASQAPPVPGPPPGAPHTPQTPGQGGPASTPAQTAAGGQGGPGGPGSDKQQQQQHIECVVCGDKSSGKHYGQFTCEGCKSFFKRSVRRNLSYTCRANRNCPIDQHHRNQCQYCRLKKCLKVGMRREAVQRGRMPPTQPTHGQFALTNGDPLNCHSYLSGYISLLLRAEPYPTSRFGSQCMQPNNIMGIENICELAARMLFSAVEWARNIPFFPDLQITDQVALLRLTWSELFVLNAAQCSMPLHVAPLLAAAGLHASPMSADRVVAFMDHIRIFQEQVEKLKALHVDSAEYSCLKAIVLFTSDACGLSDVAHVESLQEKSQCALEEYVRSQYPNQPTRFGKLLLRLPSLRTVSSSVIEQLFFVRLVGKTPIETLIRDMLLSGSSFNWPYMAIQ
# [9] = target: Nuclear receptor coactivator 1 (Homo sapiens) (UniProt Q15788); test: SRC1 coactivator transcriptional activity inhibitors, confirmation, cell-based, luminescence, quadruplicate (AID 588820;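 active = mean inhibition above 46.68%, the untreated control wells mean plus 3 SD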;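 note: 0% = DMSO wells and 100% = gossypol 36 µM treated wells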); details: HEK293 GAL4-SRC1 luciferase reporter, at 3.6 µM, active compounds read high
# Nuclear receptor coactivator 1 (Homo sapiens), sequence (Q15788 whole entry, looked up, the tested form may be a part): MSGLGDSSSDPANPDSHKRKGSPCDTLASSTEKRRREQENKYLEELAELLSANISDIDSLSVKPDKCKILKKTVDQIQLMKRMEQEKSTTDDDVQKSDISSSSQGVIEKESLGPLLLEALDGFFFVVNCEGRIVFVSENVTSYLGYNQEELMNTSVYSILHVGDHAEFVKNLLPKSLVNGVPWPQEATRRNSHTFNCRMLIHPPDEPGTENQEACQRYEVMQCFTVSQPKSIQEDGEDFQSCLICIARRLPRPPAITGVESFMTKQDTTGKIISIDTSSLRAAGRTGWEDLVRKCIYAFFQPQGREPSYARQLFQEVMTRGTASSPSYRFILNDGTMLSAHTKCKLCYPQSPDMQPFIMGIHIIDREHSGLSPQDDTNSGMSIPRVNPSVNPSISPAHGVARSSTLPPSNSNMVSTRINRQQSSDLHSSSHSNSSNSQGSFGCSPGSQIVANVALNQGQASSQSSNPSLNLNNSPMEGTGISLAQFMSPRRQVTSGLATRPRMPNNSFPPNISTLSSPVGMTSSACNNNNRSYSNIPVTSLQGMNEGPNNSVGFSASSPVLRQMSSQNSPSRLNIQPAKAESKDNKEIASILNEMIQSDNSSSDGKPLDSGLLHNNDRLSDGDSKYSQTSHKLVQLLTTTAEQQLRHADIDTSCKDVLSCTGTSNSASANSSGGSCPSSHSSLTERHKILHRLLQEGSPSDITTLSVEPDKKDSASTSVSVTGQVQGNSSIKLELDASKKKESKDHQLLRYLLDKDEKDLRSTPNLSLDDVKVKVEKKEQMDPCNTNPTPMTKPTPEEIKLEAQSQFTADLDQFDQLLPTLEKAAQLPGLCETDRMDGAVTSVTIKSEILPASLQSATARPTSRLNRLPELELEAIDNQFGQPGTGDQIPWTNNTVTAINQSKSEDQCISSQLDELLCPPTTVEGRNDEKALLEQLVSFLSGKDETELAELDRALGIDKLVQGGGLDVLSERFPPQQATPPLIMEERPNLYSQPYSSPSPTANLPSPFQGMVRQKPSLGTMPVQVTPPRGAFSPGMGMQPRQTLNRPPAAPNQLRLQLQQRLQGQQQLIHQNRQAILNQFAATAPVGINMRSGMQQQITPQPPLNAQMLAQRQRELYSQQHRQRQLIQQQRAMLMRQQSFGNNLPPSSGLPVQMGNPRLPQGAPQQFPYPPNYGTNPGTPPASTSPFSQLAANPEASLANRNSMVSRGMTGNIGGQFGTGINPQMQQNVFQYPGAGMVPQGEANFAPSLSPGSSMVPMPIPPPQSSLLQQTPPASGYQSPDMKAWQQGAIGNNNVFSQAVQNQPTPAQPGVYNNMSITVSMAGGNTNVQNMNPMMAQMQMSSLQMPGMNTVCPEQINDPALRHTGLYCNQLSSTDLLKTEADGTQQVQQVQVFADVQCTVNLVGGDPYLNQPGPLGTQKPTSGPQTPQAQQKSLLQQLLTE
# [10] = VP16 transactivation inhibitors, counter-screen for SRC1 inhibitor project, cell-based, luminescence, high throughput (AID 588824); details: cell-based VP16 transactivation luciferase luminescence; at 3.6 µM; active compounds read high
compound,measurement,setting,value
CCOc1ccc(C(=O)C(CCC(CN(C)C)C(=O)c2ccc(OCC)cc2)CN(C)C)cc1 (stereo not given),inhibition,[1],-1.23%
same,inhibition,[2],34.5% (active)
same,inhibition,[3],42.6% (active)
same,inhibition,[4],54.2% (active)
Cc1cc(Sc2nnc(N)s2)c2ccccc2n1,inhibition,[1],-6.91%
same,inhibition,[2],22.2%
same,inhibition,[3],11.7%
same,inhibition,[4],32%
COc1ccc2nc(C)cc(Sc3nc4ccccc4s3)c2c1,inhibition,[1],28.2%
same,inhibition,[2],18.1%
same,inhibition,[3],26%
same,inhibition,[4],51.3% (active)
COc1cccc(F)c1C(C[N+](=O)[O-])c1c(N)n(C)c(=O)n(C)c1=O (stereo not given),inhibition,[1],42.5%
same,inhibition,[2],24.4%
same,inhibition,[3],14.7%
same,inhibition,[4],28.2%
O=C1Cc2c([nH]c3ccc([N+](=O)[O-])cc23)-c2ccccc2N1,inhibition,[1],91.9% (active)
same,inhibition,[2],88.9% (active)
same,inhibition,[3],23.5%
same,inhibition,[4],51% (active)
CCOc1cc(/C=C2\COc3ccccc3C2=O)ccc1OCC(=O)N(C)C,inhibition,[1],17.5%
same,inhibition,[2],28.5%
same,inhibition,[3],32.2%
same,inhibition,[4],27.8%
CC(C)C(=O)NC(c1ccco1)c1ccc2cccnc2c1O (stereo not given),inhibition,[1],32.7%
same,inhibition,[2],20.6%
same,inhibition,[3],-13.3%
same,inhibition,[4],8.96%
COc1ccc(Cc2nnc(N/N=C/c3ccc(O)cc3)[nH]c2=O)cc1OC,inhibition,[1],84.4% (active)
same,inhibition,[2],81% (active)
same,inhibition,[3],33.1%
same,inhibition,[4],50.5% (active)
O=C(/C=C\Nc1ccc2c(c1)OCO2)c1ccccn1,inhibition,[1],22.5%
same,inhibition,[2],14.7%
same,inhibition,[3],29.3%
same,inhibition,[4],62% (active)
CCN(CC)S(=O)(=O)c1cccc(C(=O)N/N=C(\C)c2ccc(O)cc2O)c1,inhibition,[1],66.7% (active)
same,inhibition,[2],43.7% (active)
same,inhibition,[3],2.49%
same,inhibition,[4],31.6%
O=C(OCc1ccccc1)c1ccc(NCc2cc(O)ccc2O)cc1,inhibition,[1],70.6% (active)
same,inhibition,[2],25.9%
same,inhibition,[3],94.5% (active)
same,inhibition,[4],90% (active)
COc1ccc(COC(=O)C2=C(C)NC(=O)NC2c2ccc(F)cc2)cc1 (stereo not given),inhibition,[1],34.1%
same,inhibition,[2],28.1%
same,inhibition,[3],10.2%
same,inhibition,[4],31.4%
Cc1noc(C)c1COC(=O)c1cccc(S(=O)(=O)N2CCCCCC2)c1,inhibition,[1],8.78%
same,inhibition,[2],20.2%
same,inhibition,[3],9.01%
same,inhibition,[4],13%
CC(C)(C)C(=O)Nc1ccc(-c2cc3cc(Cl)ccc3o2)cc1,inhibition,[1],-53%
same,inhibition,[2],-26.2%
same,inhibition,[3],-83.9%
same,inhibition,[4],-30.7%
Cc1nnnn1/C(=C\c1ccccc1)C(=O)OCC(=O)N1CC2(C)CC1CC(C)(C)C2 (stereo not given),inhibition,[5],39% (active)
same,inhibition,[6],16.1%
Cc1ccc(C)c(N2CCN(C(=O)CCCCCn3c(=S)[nH]c4ccc(N5CCOCC5)cc4c3=O)CC2)c1,inhibition,[7],15% (active)
same,inhibition,[8],90% (active)
COc1ccc(CN2CCN(C(=O)c3ccc(S(=O)(=O)N4CCCCCC4)cc3)CC2)cc1,inhibition,[9],-2.25%
same,inhibition,[10],25.6% (active)
COc1ccc(-c2cc(N3C(=O)Nc4ccccc4N3O)n[nH]2)c(OC)c1,inhibition,[9],25.8%
same,inhibition,[10],20.1%
CC1(C(=O)NS(=O)(=O)Cc2cccc(Cl)c2)CCN1C(=O)Cc1ccc(-c2ccccc2)cc1 (stereo not given),inhibition,[9],-5.52%
same,inhibition,[10],-14.3%
CC1CCN(C(=O)c2scc3c2OCCO3)CC1,inhibition,[9],18.3%
same,inhibition,[10],8.58%
COC(=O)c1cc2ccccn2c2c(C(=O)OC)c(C(=O)OC)cc1-2,inhibition,[9],-58.3%
same,inhibition,[10],-27.2%
COc1cccc(C(c2c(NC(=O)c3ccco3)sc(C)c2C)N2CCOCC2)c1 (stereo not given),inhibition,[9],-6.24%
same,inhibition,[10],-1.54%
COc1ccc(S(=O)(=O)Nc2ccccc2C(=O)N2CCCC2)cc1OC,inhibition,[9],-5.26%
same,inhibition,[10],-1.42%
CSc1ccc(CN2CCN(Cc3ccc([N+](=O)[O-])cc3)CC2)cc1,inhibition,[9],-10.7%
same,inhibition,[10],26.8% (active)
COc1ccccc1OCCC(=O)OCC(=O)NC(C)c1ccccc1 (stereo not given),inhibition,[9],-8.57%
same,inhibition,[10],-18.5%
CSc1nc2[nH]ncc2c(=O)[nH]1,inhibition,[9],-1.61%
same,inhibition,[10],1.46%
Cc1cc2c(OCC(O)CNCc3ccco3)cccc2[nH]1 (stereo not given),inhibition,[9],-14.2%
same,inhibition,[10],-11.1%
Cc1ccccc1CN1CCC(Oc2ccc(C(=O)NCc3ccccn3)cc2)CC1,inhibition,[9],-15.8%
same,inhibition,[10],8.1%
C[C@H]1Cn2cnc(C(=O)Nc3cccc(Cl)c3)c2C(=O)N1,inhibition,[9],61.2% (active)
same,inhibition,[10],34% (active)
COc1ccc(-n2cc(-c3ccccc3)c3c(N4CCOCC4)ncnc32)cc1,inhibition,[9],-50.7%
same,inhibition,[10],-1.14%
O=C(N[C@H]1c2ccccc2C[C@H]1O)[C@H]1O[C@@H](n2ccc(=O)[nH]c2=O)[C@H](O)[C@@H]1O,inhibition,[9],-26.1%
same,inhibition,[10],-8.81%
Cc1nc(N/N=C/c2ccc(O)cc2O)cc(N2CCOCC2)n1,inhibition,[9],-26.5%
same,inhibition,[10],-14.6%
Cc1cc([N+](=O)[O-])nn1CCCC(=O)Nc1ccc(Cl)cc1Cl,inhibition,[9],-11.6%
same,inhibition,[10],-4.49%
CN1OC[C@@H]2CN(C(=S)NCCc3ccccc3)[C@H](c3ccc(-n4ccnc4)cc3)C[C@@H]21,inhibition,[9],-1.96%
same,inhibition,[10],-0.23%
Cc1cc(C)nc(/N=C(\N)Nc2ccc(C(C)C)cc2)n1,inhibition,[9],3.7%
same,inhibition,[10],9.11%
O=C(CCC(=O)Nc1ccc(Br)cc1)N/N=C/c1ccccc1O,inhibition,[9],29.2%
same,inhibition,[10],22.2%
CCCCc1ccc(NC(=O)Nc2c(C)n(C)n(-c3ccccc3)c2=O)cc1,inhibition,[9],-11%
same,inhibition,[10],7.24%
CCN(CC)c1ccc(/C=N/Nc2nc3ccccc3[nH]2)c(O)c1,inhibition,[9],-7.34%
same,inhibition,[10],3.82%
CCCc1cc(=O)oc2c(C)c(O[C@@H]3O[C@H](CO)[C@@H](O)[C@H](O)[C@H]3O)ccc12,inhibition,[9],-6.26%
same,inhibition,[10],-0.67%
CCN1C(=O)c2cccc3c(S(=O)(=O)Nc4ccc(O)c(C(=O)O)c4)ccc1c23,inhibition,[9],5.84%
same,inhibition,[10],-15.2%
Cc1ccc(C)c(CN2C(=O)c3ccccc3S(=O)c3ccc(C(=O)N4CCN(c5ccccn5)CC4)cc32)c1 (stereo not given),inhibition,[9],-18.5%
same,inhibition,[10],77.7% (active)
COC(=O)c1sc2cnccc2c1N,inhibition,[9],21.5%
same,inhibition,[10],4.54%
Cc1nc2ccccc2c(N)c1C(=O)/C=C/c1ccccc1,inhibition,[9],28.7%
same,inhibition,[10],31.6% (active)
O=C(Cc1cccs1)N(CC1CCCO1)C1(C(=O)NC2CCCCC2)CCCCC1 (stereo not given),inhibition,[9],7.13%
same,inhibition,[10],14.9%
O=C(Nc1ccc(Cc2ccncc2)cc1)c1ccc(S(=O)(=O)N2CCOCC2)cc1,inhibition,[9],-12.7%
same,inhibition,[10],9.65%
CCOc1cccc(/C=N/NC(=O)c2cccnc2)c1O,inhibition,[9],17.4%
same,inhibition,[10],9.63%
CC(C)=CCCC(C)CN1CCC(n2nccc2NC(=O)c2ccccc2)CC1 (stereo not given),inhibition,[9],-6.47%
same,inhibition,[10],-14.3%
COc1cc2c(cc1OC)CN(C(=O)c1cc(S(=O)(=O)N3CCOCC3)ccc1C)CC2,inhibition,[9],1.45%
same,inhibition,[10],7.41%
O=C(c1cc(COc2c(F)cccc2F)on1)N1CCC(c2ccncc2)CC1,inhibition,[9],-8.98%
same,inhibition,[10],19.7%
CCOC(=O)Cc1csc(SCC(=O)c2c(N)n(CC(C)C)c(=O)n(C)c2=O)n1,inhibition,[9],-7.3%
same,inhibition,[10],26.3% (active)
CC(C)N(C)c1ncnc2c1ncn2[C@H]1CN(Cc2ccncc2)C[C@@H](CO)O1,inhibition,[9],-19.9%
same,inhibition,[10],-7.41%
CN(C)C(=O)c1ccc(-c2n[nH]c(=O)c3ccccc23)cc1,inhibition,[9],34.3%
same,inhibition,[10],18.3%
CCc1nc2c(OCc3c(C)noc3C)cccn2c1N(C=O)Cc1ccccc1,inhibition,[9],-4.23%
same,inhibition,[10],-5.1%
O=C(NCc1ccco1)c1cccc(NC(=O)c2ccco2)c1,inhibition,[9],28.5%
same,inhibition,[10],50% (active)
COc1ccc(NS(=O)(=O)c2cc(NC(=O)CC(C)(C)C)ccc2N2CCCC2)cc1,inhibition,[9],-10.7%
same,inhibition,[10],-1.18%
O=C(COC(=O)CCC(=O)c1ccccc1)Nc1nnc(-c2ccccc2)o1,inhibition,[9],-19.6%
same,inhibition,[10],-8.55%
C/C(=N\N=C1\NC(=O)C(CC(=O)O)S1)c1ccccn1 (stereo not given),inhibition,[9],-1.33%
same,inhibition,[10],-8.7%
COc1ccc2c(c1)-c1c(ssc1=S)C(C)(C)N2C(=O)CSC1=NCCS1,inhibition,[9],24.9%
same,inhibition,[10],12.4%
CSc1ccc(CN2CCN(C(=O)CC(C)C)CC2)cc1,inhibition,[9],-3.21%
same,inhibition,[10],-2.54%
CCOC(=O)N1CCc2c(sc(NC(=O)CN3CCOCC3)c2C(=O)Nc2ccccc2)C1,inhibition,[9],-17.7%
same,inhibition,[10],-5.16%
CCOC(=O)c1c(NC(=O)COc2ccccc2C#N)sc2c1CC(C)(C)NC2(C)C,inhibition,[9],-41.5%
same,inhibition,[10],-13.1%
CCC(NC(=O)NC1CCCCC1)c1ccccc1 (stereo not given),inhibition,[9],-16%
same,inhibition,[10],-3.88%
CC(=O)c1cn(CCOc2cc(C)ccc2C)c2ccccc12,inhibition,[9],-27%
same,inhibition,[10],33.7% (active)
COc1ccc(-c2cc(=O)oc3c(C)c(O)c(CN(C)C)cc23)cc1,inhibition,[9],17.5%
same,inhibition,[10],18.4%
Cc1sc2ncnc(N3CCN(C(=O)c4ccco4)CC3)c2c1C,inhibition,[9],-0.07%
same,inhibition,[10],7.79%
CC(C)C[C@H]1CNC(=S)N1C[C@H]1CCCN1C[C@H](CC(C)C)N1C[C@H](CC(C)C)N(CCc2ccccc2)C1=S,inhibition,[9],-1.01%
same,inhibition,[10],1.5%
